Sfp inh = inhibitors of Bacillus subtilis Sfp phosphopantetheinyl transferase; Biochemical Sfp PPTase activity, qHTS; Potency, µM, for inactives: largest response in the series, negative = inhibition, hits mostly inhibitors; 3.5% of 310,000 active;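 note: the enzyme is Sfp with the accession as filed and its product quenches rhodamine fluorescence; 0% = enzyme reaction without inhibitor and -100% = no enzyme wells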
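Fluorescence-quenching assay with 15 nM Sfp, 5 uM rhodamine-CoA and 12.5 uM BHQ-2-labelled ybbR peptide in pH 7.6 Hepes/MgCl2 buffer. Enzyme was pre-incubated with compound for 15 min at room temperature. Rate was taken from the 30-min fluorescence change (525/598 nm).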
HP1b binding inh = inhibitors of HP1-beta chromodomain binding to methylated histone tails; 0.56% of 390,000 active; AID 540317; P83916; AlphaScreen HP1-beta / biotin-H3K9me3 peptide binding; Potency, µM (highest dose often 114 µM), without a hit: at the highest dose activity change, negative = inhibition, most hits filed as inhibitors; note: nearly all actives have a fitted effect of over 70% in size
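AlphaScreen: HP1-beta (50 nM) preformed 30 min with biotin-H3(1-18)K9me3 peptide (50 nM) in PBS pH 7.4, 0.01% Tween-20. Compound added for 30 min at RT, then streptavidin donor/nickel chelate acceptor beads (10 ug/mL) for 30 min.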
BAZ2B inh = inhibitors of human BAZ2B bromodomain. Q9UIF8. AlphaScreen BAZ2B-H3K14Ac peptide displacement. Potency, µM (highest dose often 114 µM), inactives show at the highest dose activity change, negative = inhibition, most hits filed as inhibitors. 4.4% of 360,000 active; note: % is set by controls: 0 for no effect and ±100 for the full control effect; nearly all actives have a fitted effect of over 60% in size
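Protein-peptide AlphaScreen: BAZ2B 50 nM, b-H3K14Ac 50 nM, 1x PBS pH 7.4 + 0.01% Tween-20. Preincubation 30 min RT; cpd 30 min RT (top 110 uM); beads 20 min RT, light-protected.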
G9a block = inhibitors of human histone lysine methyltransferase G9a; Q96KQ7; Potency, µM (titrated, usually from 102 µM), for the others: at the highest dose activity, negative = inhibition, usual class: inhibitors; AID 504332; 8.8% of 350,000 active; G9a H3K9 monomethylation, AlphaScreen, 2 h; note: % is set by controls: 0 for no effect and ±100 for the full control effect; nearly all actives have a fitted effect of over 75% in size
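Enzyme 20 nM + cpd, 15 min RT; add b-H3K9 pep 500 nM / SAM 20 uM; 2 h RT; anti-H3K9me1 Ab 0.5 ug/mL + SA donor / anti-rabbit acceptor beads 20 ug/mL each, 10 min; AlphaScreen read.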
L3MBTL1 block = inhibitors of human L3MBTL1; Q9Y468; AlphaScreen L3MBTL1–H3K9me1 peptide binding; Potency, µM (highest dose often 57.1 µM), for the others: at the top dose activity, negative = inhibition, actives largely listed as inhibitors; 0.66% of 230,000 active; AID 485360; note: % is set by controls: 0 for no effect and ±100 for the full control effect; nearly all actives have a fitted effect of over 60% in size
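AlphaScreen proximity signal between nickel-chelate acceptor and streptavidin donor beads (final 10 ug/mL) reports binding of 50 nM L3MBTL1 to 75 nM biotin-H3 K9me1 peptide; complex incubated with compounds 30 min at room temperature; cefsulodin titration as control.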
JMJD2A Tudor inh = JMJD2A Tudor domain (human) inhibition; AlphaScreen JMJD2A-Tudor / H3K4me3 peptide binding; Potency, µM (doses to about 114 µM), for the others: top-dose activity change, negative = inhibition, usual class: inhibitors; 4.4% of 390,000 active; AID 504339; note: % is set by controls: 0 for no effect and ±100 for the full control effect; nearly all actives have a fitted effect of over 50% in size
* hit, by the source's call; ? = inconclusive; . = not tested or not shown; ! = not active in a repeat; [ ] = remark or other dose. Only some compounds are listed: those with a hit (about 12% of all), similar ones and a draw of the others. Calls come from the whole dose curve; as a rule, active = well fitted curve in the direction sought with a large enough effect; inconclusive = small, poorly fitted or top-dose-only effect, or another doubt; inactive = no such curve, though single readings can be large; an effect the other way counts as inactive or inconclusive. Potency is the fitted concentration of half-maximal effect.

SMILES	Sfp inh	HP1b binding inh	BAZ2B inh	G9a block	L3MBTL1 block	JMJD2A Tudor inh
O=C(NNc1ccc(F)cc1F)c1cccs1	.	22%	.	.	.	-14%
CCCC(=O)Oc1c(Sc2ccc(C)cc2)c(C)nn1-c1ccccc1	.	89%	37%	2µM*	.	-6%
CCCN(C(=O)c1cc2c(=O)oc3ccccc3c2s1)c1ccccc1C	.	54%	15%	22%[59 µM]	.	16%
O=C1C2=C(Nc3ccccc3SC2c2c(F)cccc2Cl)c2ccccc21 (configuration not stated)	.	?	.	?	.	13µM*
Cc1ccccc1C(=O)Nc1nnc2n1CCS2	.	9%[57 µM]	?	8.9µM*	.	?
Cc1cc(C)c(NC(=O)Cn2c(=O)n(Cc3ccco3)c(=O)c3ccc(C(=O)NC4CCCC4)cc32)c(C)c1	.	66%	.	36%[59 µM]	.	-4%
CCN(CC)S(=O)(=O)c1ccc(C(=O)Nc2nnc(C(C)C)s2)cc1	11%	25%	-5%	35µM*	-8%	-29%
Cc1cc(OCCn2c(CCNC(=O)C3CCCCC3)nc3ccccc32)ccc1Cl	.	31%	-3%	7%[59 µM]	.	-11%
O=C(CCn1c(=O)c2cccn2c2cccnc21)N1CCN(c2ccccc2F)CC1	.	22%	?	-9%[59 µM]	.	-18%
CC(=O)c1ccc(O)c(CSc2nncn2C)c1	15%	45%	?	-2%	-1%	-8%
O=C(Nc1ccccn1)c1ccc2c(c1)OCCO2	4%	17%	-8%	16%[59 µM]	.	-3%
O=S(=O)(/C=C/c1ccccc1)N1CCN(Cc2ccccc2)CC1	10%	30%	-14%	22%	-2%	-6%
O=C(NCc1ccc(F)cc1)c1ccc(Nc2nc3ccccc3n3nnnc23)cc1	.	13%	-12%	8%[59 µM]	.	-15%
CC(C)CNC(=O)C1CCN(Cc2ccc(OCc3ccccc3)cc2)CC1	-8%	?	?	?	7%	1.1µM*
Cc1cc(C(=O)COC(=O)c2ccc([N+](=O)[O-])o2)c(C)n1CC1CCCO1 (configuration not stated)	-3%	10%	?	45µM*	?	-27%
O=C(NCn1ccc(=O)[nH]c1=S)c1ccccc1	-20%	-14%	-4%	56µM*	5%	-19%
CC1CN(S(=O)(=O)c2ccc(C(=O)Nc3nnc(-c4ccco4)o3)cc2)CC(C)O1 (configuration not stated)	19%	51%	?	?	.	-26%
COc1ccc(C2C(=O)N(C3CCCCCC3)CC(=O)N2CCC2=CCCCC2)cc1 (configuration not stated)	.	25%	-2%	-29%[59 µM]	.	-13%
CCC/C=C(\CCC)C(NC(=O)c1cccs1)c1ccc(C(F)(F)F)cc1 (configuration not stated)	16%	.	.	.	.	.
O=C(NCCCSc1ccccc1)c1cc(Cl)ccc1O	-21%	88%	50µM*	35µM*	.	33%
CC1CC(C)CN(CC(=O)Nc2ccc3c(c2)OCCO3)C1 (configuration not stated)	-21%	?	79µM*	-43%[12.7 µM]	-3%	0.89µM*
c1ccc2c(c1)CCN(C1CCCCC1)C2	-3%	?	79µM*	20µM*	5%	25µM*
Cc1ccc(N2C(=O)c3n[nH]c(C)c3C2c2ccc(C(C)C)cc2)cc1 (configuration not stated)	.	12%	.	-33%[59 µM]	.	-17%
Cc1cc(=O)[nH]c(SCC(=O)Nc2nc3ccccc3s2)n1	79µM*	28%	?	32µM*	.	-23%
CC1CC(OC(=O)C(O)c2ccccc2)CC(C)(C)C1 (configuration not stated)	19%	.	.	38%[59 µM]	.	.
SMILES	Sfp inh	HP1b binding inh	BAZ2B inh	G9a block	L3MBTL1 block	JMJD2A Tudor inh
Cc1ccccc1-c1nc(S(=O)(=O)c2ccc(Br)cc2)c(NCc2cccnc2)o1	-7%	12%	-12%	-48%	.	-32%
COC(=O)N1C2=C(c3ccccc3[C@@H]1CC(=O)Nc1ccc3ccc4cccc5ccc1c3c45)[C@@H]1C(=O)N(c3ccccc3)C(=O)[C@@H]1[C@H](C)C2	0%	.	.	.	.	.
CC(C)CN(CCCNC(=O)c1cc(=O)[nH]c2ccc(S(=O)(=O)N3CCCC3)cc12)CC(C)C	.	8%	13%	29%[59 µM]	.	-11%
O=c1cc(/C=C/c2ccccc2)oc2c1ccc1ccccc12	79µM*	24%	-11%	?	-1%	-18%
CC1CCCCC1NCC#CCOc1ccc(Cl)cc1 (configuration not stated)	-20%	?	50µM*	14µM*	8%[11.4 µM]	20µM*
COc1cccc(C2=NN(S(C)(=O)=O)C(c3cn(-c4ccccc4)nc3-c3cccs3)C2)c1 (configuration not stated)	.	18%	-27%	-20%[59 µM]	.	-16%
C/C(=N\Nc1ccccc1Cl)c1ccc(-n2ccnc2)cc1	-18%	?	50µM*	10µM*	-25%	56µM*
CCCN(c1ccc(C(C)C)cc1)S(=O)(=O)c1ccc2c(c1)oc(=O)n2CC(=O)OCC	.	20%	-13%	-6%[59 µM]	.	-22%
COc1ccc(C)cc1NC(=O)CCn1nc(C)cc1C	.	29%	50µM*	-2%[59 µM]	.	?
CN1CCS/C1=C/C=C1\SC(=S)N(CC(=O)O)C1=O	?	-4%	50µM*	45µM*	?	?
Cc1ccc(Cn2c(SCCN3CCCCC3)nc3c2c(=O)[nH]c(=O)n3C)cc1	11µM*	-29%	2%	25µM*	5%	-22%
CC1=C(C(=O)Nc2ccccc2)C(c2ccc[nH]2)n2ncnc2N1 (configuration not stated)	.	-28%[57 µM]	8.9µM*	?	1.6µM*	22µM*
COc1ccc(/C=C/C(=O)c2cccc(-n3cnnn3)c2)cc1O	-4%	18%	-5%	-2%	.	-11%
Cc1cc2c(s1)c(C#N)c(C(=O)NCc1ccccc1F)n2C	.	.	-3%	-5%[12.7 µM]	2%	.
C[C@H]1c2cccc(O)c2C(O)=C2C(=O)[C@]3(O)C(O)=C(C(N)=O)C(=O)[C@@H](N(C)C)[C@@H]3[C@@H](O)[C@@H]21	-3%	19%	8.9µM*	2.7µM*!	.	13µM*
COC(=O)CN1CCC(=O)c2ccccc2S1(=O)=O	24%	32%	.	.	.	-6%
NC(=O)C(CC(=O)O)NC(=O)[C@@H]1CCCNc2c(I)cc([N+](=O)[O-])cc2C(=O)N[C@@H](CO)C(=O)N[C@@H](Cc2ccc(O)cc2)C(=O)N1 (some centres not stated)	-10%	14%	-26%	50µM*	-2%	?
COC(=O)c1cc(NC(=O)c2cccc(C(F)(F)F)c2)c(=O)oc1C/C=N/OCc1cccc(Cl)c1Cl	0%	-21%	-6%	40µM*	.	-21%[11.4 µM]
C=CCN=c1scc(-c2ccco2)n1/N=C/c1ccc(O)c(O)c1O	7.1µM*	14µM*	13µM*	7.9µM*	18µM*	50µM*
CCOC(=O)c1cc2sccc2n1CC(=O)Nc1ccc(OC)cc1OC	10%	16%	-7%	13µM*	-9%	-22%
